The values that follow come from article PMC8222333, “AsCas12a ultra nuclease facilitates the rapid generation of therapeutic cell medicines”.

Positions count from the first letter of the chain named.

Sequences and labels used below:
B1: TCTC (dsDNA)
DNA 1: GCTATCTAGTGCTCAGTACGCACTGTCTCAGGAAACTTCTGGCAGGACCAGGTCATGAGATCGGAAGAGCACACGTCTGAACTCCAGTCA
DNA 2: TGACTGGAGTTCAGACGTGTGCTCTTCCGATCTCATGACCTGGTCCTGCCAGAAGTTTCCTGAGACAGTGCGTACTGAGCACTAGATAGC
RNA: AAUUUCUACUCUUGUAGAUAGGAAACUUCUGGCAGGACC
B2: TGTA (dsDNA)
DNA 1: B1 DNA 1 with C27G, C29A
DNA 2: B1 DNA 2 with G62T, G64C
RNA: B1 RNA
B3: TTGA (dsDNA)
DNA 1: B1 DNA 1 with C27T, T28G, C29A
DNA 2: B1 DNA 2 with G62T, A63C, G64A
RNA: B1 RNA
B4: TGTC (dsDNA)
DNA 1: B1 DNA 1 with C27G
DNA 2: B1 DNA 2 with G64C
RNA: B1 RNA
B5: TTTC (dsDNA)
DNA 1: B1 DNA 1 with C27T
DNA 2: B1 DNA 2 with G64A
RNA: B1 RNA
B6: TTCA (dsDNA)
DNA 1: B1 DNA 1 with C27T, T28C, C29A
DNA 2: B1 DNA 2 with G62T, A63G, G64A
RNA: B1 RNA
B7: TTGC (dsDNA)
DNA 1: B1 DNA 1 with C27T, T28G
DNA 2: B1 DNA 2 with A63C, G64A
RNA: B1 RNA
B8: TTCC (dsDNA)
DNA 1: B1 DNA 1 with C27T, T28C
DNA 2: B1 DNA 2 with A63G, G64A
RNA: B1 RNA
B9: TTCT (dsDNA)
DNA 1: B1 DNA 1 with C27T, T28C, C29T
DNA 2: B1 DNA 2 with G62A, A63G, G64A
RNA: B1 RNA
B10: TTAA (dsDNA)
DNA 1: B1 DNA 1 with C27T, T28A, C29A
DNA 2: B1 DNA 2 with G62T, A63T, G64A
RNA: B1 RNA
B11: TTTG (dsDNA)
DNA 1: B1 DNA 1 with C27T, C29G
DNA 2: B1 DNA 2 with G62C, G64A
RNA: B1 RNA
B12: TCTG (dsDNA)
DNA 1: B1 DNA 1 with C29G
DNA 2: B1 DNA 2 with G62C
RNA: B1 RNA
B13: TTAC (dsDNA)
DNA 1: B1 DNA 1 with C27T, T28A
DNA 2: B1 DNA 2 with A63T, G64A
RNA: B1 RNA

The first assay deals with dAsCas12a WT (Acidaminococcus sp., UniProt U2UMQ6 1-1307, D908A;E993A;D1235A). In words: Spec-seq (native PAGE EMSA with sequencing of bound and unbound); 25 mM Tris-HCl pH 7.4, 150 mM KCl, 5 mM MgCl2, 10% glycerol, 1 mM DTT, 40 ng/uL salmon sperm DNA; 400 nM Cas12a, 480 nM crRNA, 50 nM library, 37 C 1 h; native P; high values mean tight binding.
Details: not given
(In EMSA bound probe runs differently from free probe, usually more slowly.)
With B1, the binding signal was -5.94 lnKA.
Take B2: the binding signal was -7.99 lnKA.
In turn, B3 came in with a binding signal of -8.14 lnKA.
On the same count and under the same terms, the figure for B4 is -8.93 lnKA; for B5 it is 0.0688 lnKA; for B6 it is -7.22 lnKA.
B7: the binding signal is -8.28 lnKA.
Same read-out and setting: the figure for B8 is -7.28 lnKA; for B9 it is -8.65 lnKA; for B10 it is -8.61 lnKA.
For B11, the binding signal is -1.4 lnKA.
B12: the binding signal was -6.99 lnKA.
On the same count and under the same terms, the value for B13 was -8.99 lnKA.

A further assay deals with dAsCas12a Ultra (Acidaminococcus sp., UniProt U2UMQ6 1-1307, M537R;F870L;D908A;E993A;D1235A). In words: Spec-seq (native PAGE EMSA with sequencing of bound and unbound); 25 mM Tris-HCl pH 7.4, 150 mM KCl, 5 mM MgCl2, 10% glycerol, 1 mM DTT, 40 ng/uL salmon sperm DNA; 400 nM Cas12a, 480 nM crRNA, 50 nM library, 37 C 1 h; native PAGE at room temperature; high values mean tight binding. The settings on record: protein: recombinant.
On to B1, for which the binding signal is -3.61 lnKA.
Same read-out and setting: the value for B2 was -6.4 lnKA; that for B3 was -6.6 lnKA; that for B4 was -7.57 lnKA.
On the same count and under the same terms, the value for B5 was -0.0656 lnKA; that for B6 was -4.73 lnKA; that for B7 was -6.02 lnKA.
On to B8, for which the binding signal is -4.81 lnKA.
In the case of B9, the binding signal is -6.53 lnKA.
For the molecule B10, the binding signal is -7.33 lnKA.
As to B11, the binding signal was -0.474 lnKA.
The same measure, in the same setting: the value for B12 was -4.53 lnKA.
With B13, the binding signal is -7.13 lnKA.

The target in a further assay is dAsCas12a E174R (Acidaminococcus sp., UniProt U2UMQ6 1-1307, E174R;D908A;E993A;D1235A). The assay is described as above. The settings on record: protein: recombinant.
With B1, the binding signal was -3.18 lnKA.
With B2, the binding signal is -6.64 lnKA.
Still for that read-out and setting: the figure for B3 is -7.49 lnKA; for B4 it is -7.56 lnKA.
For B5, the binding signal is -0.339 lnKA.
B6: the binding signal was -3.99 lnKA.
Still for that read-out and setting: the value for B7 was -6.51 lnKA; that for B8 was -4.78 lnKA; that for B9 was -6.23 lnKA.
Consider B10, for which the binding signal was -7.28 lnKA.
On the same count and under the same terms, the figure for B11 is -0.628 lnKA; for B12 it is -4.57 lnKA; for B13 it is -6.79 lnKA.

A further assay concerns the target dAsCas12a S542R (Acidaminococcus sp., UniProt U2UMQ6 1-1307, S542R;D908A;E993A;D1235A). Described as above. The settings on record: protein: recombinant.
B1: the binding signal is -4.47 lnKA.
Take B2: the binding signal was -6.54 lnKA.
Still for that read-out and setting: the value for B3 was -6.46 lnKA; that for B4 was -7.52 lnKA.
Still for that read-out and setting: the figure for B5 is -0.143 lnKA; for B6 it is -1.85 lnKA.
Take B7: the binding signal was -6.74 lnKA.
In the case of B8, the binding signal was -1.16 lnKA.
B9: the binding signal is -3.26 lnKA.
With B10, the binding signal was -6.82 lnKA.
Regarding B11, the binding signal was -0.333 lnKA.
Consider B12, for which the binding signal is -5.38 lnKA.
Turning to B13, the binding signal is -6.51 lnKA.

The next assay has as its target dAsCas12a K548R (Acidaminococcus sp., UniProt U2UMQ6 1-1307, K548R;D908A;E993A;D1235A). The description is as above. The conditions noted are these: protein: recombinant.
On to B1, for which the binding signal is -8.65 lnKA.
Same read-out and setting: the value for B2 was -7.23 lnKA; that for B3 was -8.53 lnKA.
On the same count and under the same terms, the figure for B4 is -6.58 lnKA.
On the same count and under the same terms, the figure for B5 is 0.462 lnKA; for B6 it is -6.86 lnKA; for B7 it is -7.43 lnKA.
For B8, the binding signal is -6.53 lnKA.
B9: the binding signal was -8.32 lnKA.
Turning to B10, the binding signal is -8.66 lnKA.
With B11, the binding signal was -0.458 lnKA.
Regarding B13, the binding signal was -8.18 lnKA.

In the next assay the target is d-enCas12a (Acidaminococcus sp., UniProt U2UMQ6 1-1307, E174R;S542R;K548R;D908A;E993A;D1235A). Described as above. The settings on record: protein: recombinant.
As for B1, the binding signal was -3.15 lnKA.
With B2, the binding signal is -0.876 lnKA.
Same read-out and setting: the value for B3 was -4.32 lnKA.
As to B4, the binding signal was -0.999 lnKA.
Consider B5, for which the binding signal was determined as 0.00167 lnKA.
On the same count and under the same terms, the value for B6 was -0.506 lnKA; that for B7 was -2.75 lnKA.
As for B8, the binding signal is -0.274 lnKA.
Still for that read-out and setting: the figure for B9 is -0.829 lnKA.
Still for that read-out and setting: the figure for B10 is -3.79 lnKA; for B11 it is -0.151 lnKA; for B12 it is -4.86 lnKA.
Same read-out and setting: the figure for B13 is -1.59 lnKA.

The next assay concerns the target d-enCas12a-Ultra (Acidaminococcus sp., UniProt U2UMQ6 1-1307, E174R;S542R;K548R;M537R;F870L;D908A;E993A;D1235A). The description is as above. The settings on record: protein: recombinant.
B1: the binding signal was -0.761 lnKA.
Same read-out and setting: the value for B2 was -0.296 lnKA.
Still for that read-out and setting: the value for B3 was -2.04 lnKA.
Regarding B4, the binding signal was -0.323 lnKA.
For B5, the binding signal was found to be 0.033 lnKA.
Consider B6, for which the binding signal is -0.166 lnKA.
Still for that read-out and setting: the figure for B7 is -0.707 lnKA; for B8 it is -0.0946 lnKA.
As for B9, the binding signal is -0.251 lnKA.
For B10, the binding signal is -1.68 lnKA.
Take B11: the binding signal was -0.067 lnKA.
Still for that read-out and setting: the figure for B12 is -1.79 lnKA; for B13 it is -0.507 lnKA.
